The text below walks through data of PubChem BioAssay (NCI).

Structures are written as SMILES. This is part of a sample that, as a whole, favours compounds with a hit. Of some 83,000 tested, about 20% had one in any assay.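 Single-dose data. Exposure time 48 hours. Values below 10 considered active.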 A number with no mark means an inactive call. Activity calls are given as the source filed them.

Common to all, as to experiment: NCI-60 one-dose screen, 48 h (100 = growth as untreated, 0 = no growth, -100 = all killed)
For one test, the system named is SK-MEL-2 melanoma. Conditions: 10 µM unless noted.
The subject of the next test is EKVX NSCLC. Conditions: 10 µM unless noted.
In the next test the test system is SN12C renal. The conditions noted are these: 10 µM unless noted.
The next test concerns UO-31 renal. The conditions noted are these: 10 µM unless noted.
Another test has as its system TK-10 renal. The conditions noted are these: 10 µM unless noted.
The subject of another test is ACHN renal. Conditions: 10 µM unless noted.
The test system of another test is CAKI-1 renal. Conditions: 10 µM unless noted.
Another test deals with A498 renal. Conditions: 10 µM unless noted.
The test system of a further test is CCRF-CEM leukemia. Conditions: 10 µM unless noted.
The next test relates to MOLT-4 leukemia. Conditions: 10 µM unless noted.
For the next test, the system named is SR leukemia. Conditions: 10 µM unless noted.
For another test, the system named is RPMI-8226 leukemia. Conditions: 10 µM unless noted.
The test system of a further test is OVCAR-8 ovarian. The conditions noted are these: 10 µM unless noted.
For another test, the system named is OVCAR-4 ovarian. Conditions: 10 µM unless noted.
The next test relates to SK-OV-3 ovarian. Conditions: 10 µM unless noted.
In the next test the test system is IGROV1 ovarian. Conditions: 10 µM unless noted.
Another test relates to HS 578T breast. Conditions: 10 µM.
The subject of the next test is NCI/ADR-RES ovarian. The conditions noted are these: 10 µM unless noted.
The subject of another test is OVCAR-5 ovarian. Conditions: 10 µM unless noted.
A further test relates to OVCAR-3 ovarian. The conditions noted are these: 10 µM unless noted.

Turning to `CCOCC(O)(c1ccc(Cl)cc1)c1ccc(Cl)cc1`, the growth with SK-MEL-2 melanoma was 102%; in the test on EKVX NSCLC it was 94.1%; in the test on SN12C renal, 105%; in the test on UO-31 renal, 91.3%; with TK-10 renal it was 110%; in the test with ACHN renal, 98.7%. Also, the growth in the test on CAKI-1 renal is 88.2%; with A498 renal it was 112%; with CCRF-CEM leukemia, 96.1%; in the test with MOLT-4 leukemia, 88.7%; with SR leukemia, 100%; with RPMI-8226 leukemia it was 107%. In addition, the growth is 103% in the test with OVCAR-8 ovarian; 112% in the test with OVCAR-4 ovarian; 105% in the test on SK-OV-3 ovarian; 101% in the test on IGROV1 ovarian; 109% in the test with HS 578T breast; 99.7% in the test with NCI/ADR-RES ovarian.

As to `O=C(Nc1cccc(Cl)c1)Nc1cc(C(F)(F)F)ccc1Cl`, the growth with SK-MEL-2 melanoma was 4.93% (active); with EKVX NSCLC, 16%; with SN12C renal, -24.4% (active); in the test with UO-31 renal, 10.7%; with TK-10 renal it was 16.9%; in the test with ACHN renal it was 2.64% (active). Also, the growth was 9.58% (active) in the test on CAKI-1 renal; 61.7% in the test on A498 renal; 17% with CCRF-CEM leukemia; 10.1% in the test on MOLT-4 leukemia; -14% (active) with RPMI-8226 leukemia; 15.2% in the test with OVCAR-8 ovarian. The growth in the test on OVCAR-5 ovarian is 44.2%; in the test on OVCAR-4 ovarian, 11.6%; with SK-OV-3 ovarian, 9.3% (active); in the test on IGROV1 ovarian, 14.3%; in the test on OVCAR-3 ovarian, 18.9%; in the test with HS 578T breast it was 55.9%. For the same compound, the growth with NCI/ADR-RES ovarian is 2.25% (active).

Turning to `CCc1oc2ccccc2c1C(=O)c1cc(I)c(O)c(I)c1`, the growth was 1.14% (active) with SK-MEL-2 melanoma; 84.5% in the test on EKVX NSCLC; 46.4% in the test with SN12C renal; 80% with UO-31 renal; 87.7% with TK-10 renal; 72.9% in the test on ACHN renal. Further, the growth with CAKI-1 renal was 45.9%; in the test on A498 renal it was 98.2%; in the test on CCRF-CEM leukemia, 66.2%; in the test with MOLT-4 leukemia it was 32.5%; in the test with RPMI-8226 leukemia, 55.2%; with OVCAR-8 ovarian it was 56.7%. In addition, the growth with OVCAR-5 ovarian was 86.5%; with OVCAR-4 ovarian, 71%; with SK-OV-3 ovarian, 105%; with IGROV1 ovarian, 50.5%; in the test with OVCAR-3 ovarian, 13.6%; with HS 578T breast it was 49.2%. Moreover, in the test on NCI/ADR-RES ovarian, the growth is -6% (active).

Take `COc1cc2c(cc1I)-c1c(cc(OC)c(OC)c1OC)CC[C@@H]2NC(C)=O`: the growth in the test with SK-MEL-2 melanoma was 18.7%; in the test on EKVX NSCLC, 44.6%; with SN12C renal, 26.2%; in the test on UO-31 renal it was 29.5%; in the test with TK-10 renal, 59%; with ACHN renal, 33.2%. For the same compound, the growth was 8.95% (active) in the test with CAKI-1 renal; -30.6% (active) in the test with A498 renal; 22.4% in the test on CCRF-CEM leukemia; 24.3% in the test with MOLT-4 leukemia; 35.5% in the test with RPMI-8226 leukemia; 24.6% in the test with OVCAR-8 ovarian. Moreover, the growth in the test on OVCAR-5 ovarian is 36%; in the test on OVCAR-4 ovarian, 40.8%; in the test with SK-OV-3 ovarian, 10.3%; in the test on IGROV1 ovarian it was 9.96% (active); in the test with OVCAR-3 ovarian, 17.3%; with HS 578T breast, -21.4% (active). Moreover, in the test with NCI/ADR-RES ovarian, the growth is -19.2% (active).

As to `CCOC(C)(c1ccc(Cl)cc1)C1CCNCC1` (centres undefined), the growth in the test on SK-MEL-2 melanoma was 106%; in the test with EKVX NSCLC, 72.9%; with SN12C renal it was 100%; with UO-31 renal, 80.6%; in the test with TK-10 renal, 96.1%; in the test with ACHN renal, 98.4%. Moreover, the growth in the test with CAKI-1 renal was 100%; with A498 renal, 86.1%; in the test on CCRF-CEM leukemia it was 109%; in the test on MOLT-4 leukemia it was 81.7%; in the test on SR leukemia it was 88.1%; with RPMI-8226 leukemia, 114%. The growth in the test on OVCAR-8 ovarian is 100%; in the test on OVCAR-5 ovarian it was 102%; in the test with SK-OV-3 ovarian it was 96.1%; in the test on IGROV1 ovarian it was 115%; in the test with OVCAR-3 ovarian it was 110%; with HS 578T breast, 92.7%. Also, the growth in the test on NCI/ADR-RES ovarian was 92.5%.

For `Cc1ccc(/C=C/C(=N/N=C(N)N)c2ccccc2)cc1`, the growth in the test on SK-MEL-2 melanoma was 49.3%; in the test with EKVX NSCLC, 35.4%; with SN12C renal, 34.3%; in the test with UO-31 renal it was 21.7%; in the test on TK-10 renal it was 44%; in the test with ACHN renal it was 48.5%. Further, the growth with CAKI-1 renal is 16.4%; in the test with A498 renal, -5.04% (active); with CCRF-CEM leukemia it was 25.2%; in the test on MOLT-4 leukemia, 24%; with SR leukemia, -9.62% (active); in the test on RPMI-8226 leukemia, 11.1%. For the same compound, the growth with OVCAR-8 ovarian is 24.6%; in the test on SK-OV-3 ovarian it was 9.84% (active); with IGROV1 ovarian, 43.1%; in the test with OVCAR-3 ovarian, -28.6% (active); with NCI/ADR-RES ovarian it was 35.2%.

In the case of `Oc1ccc(CCCCCCc2ccc(O)cc2)cc1`, the growth was 89.2% in the test on SK-MEL-2 melanoma; 74.5% with EKVX NSCLC; 69.6% with SN12C renal; 25.6% in the test on UO-31 renal; 84.9% in the test on TK-10 renal; -4.64% (active) in the test with ACHN renal. The growth was 16.8% with CAKI-1 renal; 103% in the test on A498 renal; 18.5% in the test with CCRF-CEM leukemia; 106% in the test on MOLT-4 leukemia; 64.7% in the test with RPMI-8226 leukemia; 44.1% in the test on OVCAR-8 ovarian. For the same compound, the growth is 86.1% with OVCAR-5 ovarian; 50% with OVCAR-4 ovarian; 71.5% in the test with SK-OV-3 ovarian; 60.4% in the test on IGROV1 ovarian; 83.1% with OVCAR-3 ovarian; 103% in the test on HS 578T breast. Also, the growth in the test with NCI/ADR-RES ovarian was 33.3%.

As to `Cc1c(-c2ccc(-c3ccccc3F)cc2)nc2ccc(F)cc2c1C(=O)O`, the growth was 101% in the test on SK-MEL-2 melanoma; 55% in the test on EKVX NSCLC; 47.6% in the test on SN12C renal; 35.8% in the test on UO-31 renal; 56% with TK-10 renal; 36.5% in the test on ACHN renal. The growth in the test with CAKI-1 renal was 25.9%; with A498 renal, 80.9%; with CCRF-CEM leukemia, 27.9%; in the test on MOLT-4 leukemia it was 2.49% (active); with SR leukemia, 23.4%; with RPMI-8226 leukemia it was 23.3%. In addition, the growth is 34.8% with OVCAR-5 ovarian; 75.1% in the test with OVCAR-4 ovarian; 65.1% with SK-OV-3 ovarian; 44.6% in the test with IGROV1 ovarian; 55.9% with OVCAR-3 ovarian; 67% in the test on HS 578T breast. The growth with NCI/ADR-RES ovarian was 49.6%.
